The record followed here is PubChem BioAssay (NCATS).

Where “and” joins values, the source holds several entries; their conditions need not be identical. Equal values may be shown once. Records with an inconclusive call do not appear. A number with no mark means an inactive call. Calls of active or inactive are those of the source. Calls come from the whole dose curve.

Assay [1] concerns the target Bile acid receptor (Homo sapiens) (UniProt Q96RI1). As to the kind of experiment: qHTS assay for small molecule agonists of farnesoid X receptor signaling (AID 588527).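 Note: series mostly up to about 77 µM; 0% = vehicle basal and 100% = reference agonist.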 Conditions: HEK293T FXR-UAS-bla, beta-lactamase ratio, 16 h; activation: stronger effect = higher value. In short, it runs like this:
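Read-out: beta-lactamase reporter fluorescence with CCF4 substrate in GeneBLAzer FXR-UAS-bla HEK293T cells, after 16 h compound exposure at 37 C. Response scaled between DMSO basal (0%) and chenodeoxycholic acid at 100 uM (100%).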

In assay [2] the target is Peroxisome proliferator-activated receptor delta (Homo sapiens) (UniProt Q03181). Put plainly: qHTS assay for small molecule agonists of peroxisome proliferator-activated receptor delta signaling (AID 588534).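 Note: 0% = DMSO basal wells and 100% = positive control agonist at 10 µM.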 In short, it runs like this: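 Fluorescence from CCF4 substrate cleavage by beta-lactamase reporter, read 2 hrs at RT, measured agonist activity. Compounds were tested with 18 hrs exposure at 37 C. Concentration-response data fitted to Hill equation.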
Sequence of Peroxisome proliferator-activated receptor delta (Homo sapiens) (Q03181 whole entry, looked up): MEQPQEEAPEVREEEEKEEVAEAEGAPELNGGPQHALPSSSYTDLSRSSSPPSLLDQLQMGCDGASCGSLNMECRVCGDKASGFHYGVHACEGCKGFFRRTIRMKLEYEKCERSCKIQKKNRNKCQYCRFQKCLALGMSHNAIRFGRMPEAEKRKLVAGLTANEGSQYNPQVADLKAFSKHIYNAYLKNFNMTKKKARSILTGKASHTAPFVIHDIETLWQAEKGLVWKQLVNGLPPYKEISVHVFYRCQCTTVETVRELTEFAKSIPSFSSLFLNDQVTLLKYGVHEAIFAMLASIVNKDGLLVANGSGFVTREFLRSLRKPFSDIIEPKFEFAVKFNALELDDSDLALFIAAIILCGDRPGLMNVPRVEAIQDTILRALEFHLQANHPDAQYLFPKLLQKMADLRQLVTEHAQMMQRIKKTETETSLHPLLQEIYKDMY
For orientation: In qHTS, concentration-response curves come from the screen itself.

Sequence of Bile acid receptor (Homo sapiens) (Q96RI1 whole entry, looked up): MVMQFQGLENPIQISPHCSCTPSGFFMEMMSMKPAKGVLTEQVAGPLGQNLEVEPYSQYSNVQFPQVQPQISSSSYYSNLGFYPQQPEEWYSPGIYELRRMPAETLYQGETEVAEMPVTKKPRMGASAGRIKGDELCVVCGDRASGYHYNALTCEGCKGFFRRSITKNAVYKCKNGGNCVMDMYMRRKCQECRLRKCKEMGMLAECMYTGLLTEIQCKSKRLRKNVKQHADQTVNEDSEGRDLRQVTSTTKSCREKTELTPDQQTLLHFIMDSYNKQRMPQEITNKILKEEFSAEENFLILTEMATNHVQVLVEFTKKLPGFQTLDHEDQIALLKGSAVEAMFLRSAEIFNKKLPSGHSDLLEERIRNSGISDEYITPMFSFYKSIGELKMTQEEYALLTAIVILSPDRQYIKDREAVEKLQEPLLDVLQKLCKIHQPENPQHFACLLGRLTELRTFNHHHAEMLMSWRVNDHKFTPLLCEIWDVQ

With `CN(C)CCCCl`, the activation in assay [1] is -3.17%. Also, the molecule was classed as inactive in assay [2].

With `CNc1nc(=O)n(C2CCCCC2)c(=O)n1C`, the activation in assay [1] is -6.04%. For the same molecule, the molecule was classed as inactive in assay [2].

As to `CC(=O)CC(=O)Nc1ccc(C)cc1C`, the activation in assay [1] was 0.192%. Moreover, the outcome in assay [2] was inactive.

For `CN(C)CCCNCCCN`, the activation in assay [1] was 2.54%. In assay [2], the molecule was classed as inactive.

`CCCCCCCCCCCC[N+](C)(C)[O-]`: the activation in assay [1] is 8.79%. Also, the call in assay [2] was inactive.

`Cc1ccc(C)c(N)c1`: the activation in assay [1] is -1.33%. Also, the molecule was called inactive in assay [2].

In the case of `OB(O)O`, the activation in assay [1] is 1.87% and 2.1%. The outcome in assay [2] was inactive.

Regarding `Cc1ccc(S(=O)(=O)NC2CCCCC2)cc1`, in assay [1], the activation is 0.615%. In addition, the molecule was classed as inactive in assay [2].

Take `O=C(/C=C/c1ccc(O)c(O)c1)O[C@@H](C(=O)O)[C@@H](OC(=O)/C=C/c1ccc(O)c(O)c1)C(=O)O`: the activation in assay [1] is -1.16%. In addition, the result in assay [2] was inactive.

In the case of `Oc1c(Cl)cc(Cl)c(Cl)c1Cl`, the activation in assay [1] was -1.79% and -2.07%. Moreover, the call in assay [2] was inactive.

As for `O=CNc1ccccc1`, in assay [1], the activation was -1.29%. For the same molecule, the outcome in assay [2] was inactive.

As for `CC(C)(C)[C@H](O)[C@H](Cc1ccc(Cl)cc1)n1cncn1`, in assay [1], the activation was -2.05% and 0.498%. The molecule was classed as inactive in assay [2].

With `O=S(=O)(O)c1ccc(N=Nc2c(O)ccc3cc(S(=O)(=O)O)ccc23)cc1`, in assay [1], the activation was -1.3%. Besides, the result in assay [2] was inactive.

In the case of `c1ccc(SCCSc2ccccc2)cc1`, the activation in assay [1] was -0.837%. Besides, the result in assay [2] was inactive.

In the case of `CNc1nc(=O)n(C2CCC(O)CC2)c(=O)n1C` (stereo not given), the activation in assay [1] is 2.07%. Further, in assay [2], the result was inactive.

Consider `CCCCC`, for which, in assay [1], the activation is -0.0908%. Also, the call in assay [2] was inactive.

With `CCCCCCCCCCCCC1CO1` (stereo not given), the activation in assay [1] was -2.55%. The outcome in assay [2] was inactive.

As for `CCOc1cc(OCC)c(C(C)=O)cc1OCC`, the activation in assay [1] was 0.582%. Further, the outcome in assay [2] was inactive.

As for `CC1(C)C(=O)N(Br)C(=O)N1Br`, the activation in assay [1] was 1.27%. Further, the molecule was called inactive in assay [2].

On to `CSc1ccc(Cl)cc1`, for which, in assay [1], the activation is -0.0441%. The outcome in assay [2] was inactive.

`Cl[Si](Cl)(c1ccccc1)c1ccccc1`: the activation in assay [1] was 3.41%. For the same molecule, in assay [2], the result was inactive.

As for `CC1COCc2cc3c(cc21)C(C)(C)C(C)C3(C)C` (stereo not given), the activation in assay [1] was 0.585%. Further, the outcome in assay [2] was inactive.

As to `CO[Si](CCCOCC1CO1)(OC)OC` (stereo not given), the activation in assay [1] is -0.427%. For the same molecule, the call in assay [2] was inactive.

`CC(C)OC(=O)c1ccccc1C(=O)OC(C)C`: the activation in assay [1] was 0.429%. Besides, the outcome in assay [2] was inactive.

For `C1OCOCO1`, in assay [1], the activation was -0.63%. The molecule was classed as inactive in assay [2].

`CC(O)CO` (stereo not given): in assay [1], the activation is 1.32% and -0.791%. In addition, in assay [2], the call was inactive.

For the molecule `NC(=O)/N=N/C(N)=O`, in assay [1], the activation is -1.16%. In addition, in assay [2], the molecule was called inactive.

In the case of `C=C(C)C(=O)OC`, the activation in assay [1] is -1.27%. The result in assay [2] was inactive.

Take `O=[N+]([O-])c1cc(Cl)c(Cl)c(Cl)c1Cl`: the activation in assay [1] is -3.36%. Also, the result in assay [2] was inactive.

Take `OC1CCC(C2CCCCC2)CC1` (stereo not given): in assay [1], the activation was 0.637%. In addition, the molecule was called inactive in assay [2].

Consider `CC(=O)Nc1ccc(N)cc1`, for which the activation in assay [1] is 1.67%. For the same molecule, in assay [2], the result was inactive.

Consider `COC(=O)c1ccc(C=O)cc1`, for which, in assay [1], the activation is 0.0505% and 0.394%. Moreover, the molecule was classed as inactive in assay [2].

In the case of `CC(C)(C)c1cc(C(C)(C)C)c(O)c(C(C)(C)C)c1`, the activation in assay [1] was 8.66%. For the same molecule, the call in assay [2] was inactive.

As for `C/C=C/C/C=C\CCCCCCCCOC(C)=O`, the activation in assay [1] is -4.9%. For the same molecule, the outcome in assay [2] was inactive.

For the molecule `COc1ccc([N+](=O)[O-])cc1N`, in assay [1], the activation is 0.186% and -0.616%. Besides, the molecule was called inactive in assay [2].

Turning to `CC(=O)N(CCN(C(C)=O)C(C)=O)C(C)=O`, in assay [1], the activation was 1.43%. For the same molecule, the result in assay [2] was inactive.

`NC(=S)NNC(N)=S`: the activation in assay [1] is 0.327% and 1.24%. The molecule was called inactive in assay [2].

Take `O=C(Cl)c1cccc([N+](=O)[O-])c1`: in assay [1], the activation was -3.83%. In addition, the outcome in assay [2] was inactive.

Turning to `CC(C)c1cccc(C(C)C)c1`, the activation in assay [1] is -1.96%. In assay [2], the result was inactive.

For `CCCCCCCCCCCCCCCCCC(=O)OC[C@@H](O)[C@H]1OC[C@H](O)[C@H]1O`, the activation in assay [1] is 5.18%. Besides, the outcome in assay [2] was inactive.

Consider `C=CC(=O)OCC[N+](C)(C)C`, for which, in assay [1], the activation was -2.87%. In assay [2], the outcome was inactive.

In the case of `C=CCCCCCCC=C`, in assay [1], the activation is -0.711%. Further, in assay [2], the result was inactive.

For `O=C(O)CNC(=O)c1ccc([N+](=O)[O-])cc1`, the activation in assay [1] is 1.14%. Further, in assay [2], the result was inactive.

Take `C/C=C1\CC2C=CC1C2` (stereo not given): the activation in assay [1] was 0.0193%. Besides, in assay [2], the result was inactive.

As for `O=C(O)CN(CCO)CCN(CC(=O)O)CC(=O)O`, in assay [1], the activation was -2.73%. The molecule was classed as inactive in assay [2].

Take `C=C[Si](OCCOC)(OCCOC)OCCOC`: the activation in assay [1] was -1.57%. For the same molecule, in assay [2], the outcome was inactive.

With `C=Cc1ccc(P(c2ccccc2)c2ccccc2)cc1`, in assay [1], the activation is -1.25%. Besides, the molecule was called inactive in assay [2].

On to `CC(/C=C/C=C(C)/C=C/C(=O)O)=C\C=C\C=C(C)\C=C\C=C(C)\C=C\C(=O)O`, for which the activation in assay [1] is 3.47%. Also, the outcome in assay [2] was inactive.

In the case of `COC(=O)c1cccc(C)c1S(=O)(=O)NC(=O)Nc1nc(OCC(F)(F)F)nc(N(C)C)n1`, in assay [1], the activation is -2.17%. Further, the result in assay [2] was inactive.

In the case of `CCCOCC(C)OCC(C)O` (stereo not given), in assay [1], the activation is 1.34%. Besides, in assay [2], the call was inactive.

For the molecule `CCCCCCc1ccc(N)cc1`, the activation in assay [1] was -3.51%. Also, the molecule was classed as inactive in assay [2].

As to `CCCCCCCC/C=C\CCCCCCCC(=O)N(CCO)CCO`, the activation in assay [1] is 0.527%. The molecule was called inactive in assay [2].

As for `Nc1cccc([N+](=O)[O-])c1`, the activation in assay [1] was -0.749%. Further, the molecule was classed as inactive in assay [2].

For `Cc1ccc([N+](=O)[O-])c(C)c1`, in assay [1], the activation was 0.441% and 0.298%. Also, the molecule was classed as inactive in assay [2].

Take `Cc1cc(C(C)(C)CC(C)(C)C)ccc1OCCOCC[N+](C)(C)Cc1ccccc1`: the activation in assay [1] was -0.746%. Further, in assay [2], the outcome was inactive.

As to `CC(N)CN` (stereo not given), in assay [1], the activation is -2.35%. Moreover, the molecule was called inactive in assay [2].

For `COc1ccc(N)c(C)c1`, the activation in assay [1] is -1.77%. The call in assay [2] was inactive.

With `CN(C)c1nc(=O)n(C2CCC(O)CC2)c(=O)n1C` (stereo not given), the activation in assay [1] is 2.83%. Further, the result in assay [2] was inactive.

For `N#CCc1ccccc1[N+](=O)[O-]`, in assay [1], the activation is -1.36%. The result in assay [2] was inactive.

Turning to `CCCC(Cl)CCCC(Cl)CCC(Cl)CCC(Cl)CCC(Cl)CCCC(Cl)CCC` (stereo not given), the activation in assay [1] is 1.98%. Further, the outcome in assay [2] was inactive.
